The list is not random: actives were taken first. Their share in the collection is about 7.6%.
p53 reactivation: qHTS assay for re-activators of p53 using a Luc reporter; H1299 p53-A138V BP100-luciferase reporter, luminescence, 24 h; Potency, µM (highest dose often 92.2 µM), inactives show at the highest dose activity change, positive = activation, hits mostly activators; 320,000 compounds, 0.063% hits; also: potency is read from the fitted curve at half-maximal effect; % of control where 0% means no effect; nearly all actives have a fitted effect of over 45% in size
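p53-null H1299 cells stably carrying temperature-sensitive p53-A138V and a BP100-luciferase reporter were pinned with compounds (4-point, 1:5 series) and held 24 hrs at 37 deg C. Luminescence was read 10 min after detection reagent.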
Giardia killer: Small Molecules that selectively kill Giardia lamblia: qHTS; Giardia lamblia trophozoite viability; activity change, % at 7.66 µM, hits read low; 340,000 compounds, 0.15% hits; in the data active = activity change below about -80%; inconclusive = between about -30% and that limit;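 also: parasites exposed to compound for two days anaerobically before the ATP read; % is scaled to controls: 0 for no effect and ±100 for the full control effect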
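Compounds were tested on trophozoites seeded at 100 cells/well and held 48 hrs at 37 deg C anaerobically. An ATP-based luminescent kit measured the remaining live cells.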
RORgamma inh: qHTS for inhibitors of ROR gamma transcriptional activity. AID 2551, 2010. 310,000 compounds, 5.4% hits. Potency, µM (doses to about 53.6 µM), inactives show at the top dose activity change, negative = inhibition, usual class: inhibitors. Drosophila S2 Gal4-RORgamma UAS-luciferase reporter, 20 h; also: potency is read from the fitted curve at half-maximal effect; % is scaled to controls: 0 for no effect and ±100 for the full control effect; nearly all actives have a fitted effect of over 60% in size
Target sequence (P51450 whole entry, looked up, the tested form may be a part): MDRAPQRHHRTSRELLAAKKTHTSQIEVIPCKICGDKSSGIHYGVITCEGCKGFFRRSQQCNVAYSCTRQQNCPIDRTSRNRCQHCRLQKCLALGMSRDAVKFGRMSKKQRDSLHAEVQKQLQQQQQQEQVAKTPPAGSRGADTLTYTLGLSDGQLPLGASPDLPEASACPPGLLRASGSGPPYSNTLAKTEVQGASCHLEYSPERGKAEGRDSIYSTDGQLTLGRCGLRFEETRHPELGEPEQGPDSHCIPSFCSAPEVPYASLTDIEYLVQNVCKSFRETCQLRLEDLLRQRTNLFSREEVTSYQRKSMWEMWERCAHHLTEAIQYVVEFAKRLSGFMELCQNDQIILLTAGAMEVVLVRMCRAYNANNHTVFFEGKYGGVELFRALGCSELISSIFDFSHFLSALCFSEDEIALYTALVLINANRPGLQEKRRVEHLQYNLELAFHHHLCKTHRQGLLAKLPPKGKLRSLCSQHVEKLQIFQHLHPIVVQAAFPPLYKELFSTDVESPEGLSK
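In this cell-based reporter format, copper sulfate (700 uM final) drives Gal4–ROR gamma fusion expression from a metallothionein promoter in Drosophila Schneider cells; compounds preincubated 1 hr, reporter read after 20 hr at ambient temperature.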
Gal4-VP16 FLuc: VP16 counterscreen qHTS for inhibitors of ROR gamma transcriptional activity. Drosophila S2 Gal4-VP16 UAS-luciferase, luminescence, 20 h. Potency, µM (top dose mostly 53.6 µM), for inactives: top-dose activity, negative = inhibition, most hits filed as inhibitors. 310,000 compounds, 3.5% hits;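 also: Gal4-VP16 expression switched on by copper sulfate through the metallothionein promoter; potency is read from the fitted curve at half-maximal effect; % is scaled to controls: 0 for no effect and ±100 for the full control effect; nearly all actives have a fitted effect of over 50% in size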
ELG1 repair inh: qHTS screen for small molecules that inhibit ELG1-dependent DNA repair in human embryonic kidney (HEK293T) cells expressing luciferase-tagged ELG1; HEK293T ELG1-luciferase reporter, luminescence, 16 h; DNA damage induced by 5-fluorouridine; Potency, µM (titrated, usually from 46.1 µM), inactives show at the highest dose activity change, negative = inhibition, hits mostly inhibitors; 330,000 compounds, 2.3% hits; also: potency is read from the fitted curve at half-maximal effect; % is scaled to controls: 0 for no effect and ±100 for the full control effect; nearly all actives have a fitted effect of over 55% in size
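Luminescence from the luciferase reporter, measured 30 min after ONE-Glo reagent at room temperature, was the read-out. Beforehand, 2,000 cells per well were exposed for 16 hr at 37 °C to 5-fluorouridine together with compound or vehicle.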
BRCA1 expr up: qHTS Assay to Identify Small Molecule Activators of BRCA1 Expression; Potency, µM (highest dose often 46.1 µM), without a hit: at the highest dose activation, hits mostly activators; MCF7-BRCA1-FFLuc reporter, luminescence, 48 h; response scale: scaled: vehicle 0%, 10 µM genistein 100%; AID 624202, 2012; 380,000 compounds, 1.1% hits; also: potency is read from the fitted curve at half-maximal effect; nearly all actives have a fitted effect of over 80% in size
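First, MCF7-BRCA1-FFLuc cells (2000/well) attach for 2 h; next, compounds are pin-added and incubated 48 h at 37 °C; finally, luciferase reagent is added and luminescence read after 15 min.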
The depositor's hits bear a star; ? = inconclusive; / = no result shown; [ ] = another dose, or the depositor's remark. Unless noted, calls follow the shape of the dose curve; as a rule, active = well fitted curve in the direction sought with a large enough effect; inconclusive = small, poorly fitted or top-dose-only effect, or another doubt; inactive = no such curve, though single readings can be large; an effect the other way counts as inactive or inconclusive.

SMILES	p53 reactivation	Giardia killer	RORgamma inh	Gal4-VP16 FLuc	ELG1 repair inh	BRCA1 expr up
COc1ccc(C(=O)C(C)Oc2cccc(NC(=O)c3cccc([N+](=O)[O-])c3)c2)cc1 (configuration not stated)	-6%	36	?	-16%	15µM*	-36%
O=C(c1ccc(-c2ccccc2)c(F)c1)C1CCCN(C(=O)c2cncs2)C1 (configuration not stated)	-3%	9	?	?	-10%	-33%
Fc1ccc(COc2ccc(/C=N/n3cnnc3)cc2)cc1	?	4	17%	-13%	13%	16µM*
COc1ccc(-n2nc(C(=O)NCC(=O)Nc3cc(Cl)c(OC)cc3OC)c3ccccc3c2=O)cc1	-3%	6	8%	-1%	?	-4%
CN(C(=S)NC(=O)CCCOc1ccc(Cl)cc1Cl)c1ccccc1	5%	9	5.6µM*	-77%	8%	28%
O=C(CCl)N(Cc1ccccc1)c1ccccc1	-9%	3	11µM*	?	-25%	-74%
Cc1ccnc(SCCn2c(N3CCN(Cc4ccccc4)CC3)nc3c2c(=O)[nH]c(=O)n3C)n1	0%	29	12%	8%	9.2µM*	-13%
CCCn1c(NC(=O)C2CCN(S(=O)(=O)c3cccs3)CC2)nc2ccccc21	-5%	6	1.4µM*	4.5µM*	0%	-73%
O=C(NN(c1ccccc1)c1ccccc1)c1ccc([N+](=O)[O-])o1	-17%	-89*	?	7%	-21%	-59%
CCc1nc(NCc2cccs2)c2nnn(Cc3ccccc3)c2n1	/	/	/	/	/	-1%
COc1cc(/C=N/NC(=O)C(=O)/C=C2\NC3(CCCC3)Cc3ccccc32)ccc1O	-4%	-9	?	?	23µM*	-27%
O=C(Nc1cccc(NC(=S)NC(=O)c2cccs2)c1)c1ccccc1	-1%	3	10µM*	?	30%	-15%
CCOc1ccc2c(c1)C(C)=CC(C)(C)N2S(=O)(=O)c1ccc(C)cc1	17%	-11	4µM*	?	-1%	-57%
CC(C)c1ccc2c(c1)C1(NN=C(c3ccccc3)S1)C(=O)N2 (configuration not stated)	?	-8	5.6µM*	5µM*	?	-54%
CN(C)C(=S)Nc1nc2ccccc2s1	10%	8	0.5µM*	1.3µM*	?	3.5µM*
CC1C(=O)N(Cc2cn(Cc3ccco3)nn2)CCS(=O)(=O)N1Cc1ccc(-c2ccccc2C(F)(F)F)cc1 (configuration not stated)	/	/	/	/	/	-4%
CCOc1ccc(NC(=S)Nc2ccc(OC(F)(F)F)cc2)cc1	9%	13	?	?	-1%	-6%
COC(=O)c1ccc(C(=O)N(Cc2ccccc2)c2ccccc2)cc1	-14%	2	?	-3%	6%	0%
O=C(NNC(=O)c1ccc2ccccc2c1O)c1cccs1	5%	2	16µM*	?	?	36%
Cc1cc(C(=O)CSc2nc(N)cc(N)n2)c(C)n1CC1CCCO1 (configuration not stated)	14%	11	/	/	0%	23%
Cc1ccc(-n2c(SCC(=O)Nc3cc(S(=O)(=O)N4CCOCC4)ccc3Cl)nc3ccccc3c2=O)cc1	6%	-9	27%	14%	-16%	-24%
CCCc1cc(C(=O)Nc2cccc(Cl)c2)no1	6%	-10	38%	?	?	?
CCOCC(=O)Nc1ccc2c(c1)N(S(=O)(=O)c1cccs1)CCC2	-1%	11	/	/	-2%	-6%
COc1ccc(NC(=O)c2ccc(Cl)nc2)cc1S(=O)(=O)N1CCCCC1	3%	-11	-2%	1%	23µM*	-57%
O=C(NNC(=O)c1ccc2ccccc2c1O)c1ccccc1Cl	8%	-8	?	2%	18%	17%
SMILES	p53 reactivation	Giardia killer	RORgamma inh	Gal4-VP16 FLuc	ELG1 repair inh	BRCA1 expr up
CN(C(=S)Nc1ccc(Oc2ccccc2)cc1)C1CCCCC1	26%	2	-42%[10 µM]	?	?	30%
O=[N+]([O-])c1ccc(N/N=C\c2ccccc2OCc2ccccc2)cc1	-8%	-15	17%	2%	-2%	-21%
COC(=O)c1ccccc1NC(=S)NC(=O)c1ccccc1C	-3%	-7	7.9µM*	?	18%	-26%
Cc1cccc(Oc2nc(-c3ccncc3)nc3ccccc23)c1	-5%	-22	-19%	-3%	0%	-22%
CCc1ccc(OCC2c3cc(OC)c(OC)cc3CCN2C(=S)NCCOC)cc1 (configuration not stated)	0%	-19	20%[10 µM]	-12%	23µM*	-10%
O=C(C1CC1)N1CCC(c2nc(-c3ccc(S(=O)(=O)NCC4CCCO4)cc3)no2)CC1 (configuration not stated)	-15%	-7	26%[0.365 µM]	/	-23%	-47%
C=CCSc1nsc(NC(=O)Nc2ccc(F)cc2)n1	5%	-4	?	3.5µM*	?	-54%
CC(CN1CCOCC1)OC(=O)c1ccccc1Cl (configuration not stated)	?	-1	-37%	7%	6%	-29%
COc1ccc(N2C(=O)CCC(C(=O)N(C)CCc3ccccn3)C2c2ccc(OC)c(OC)c2)cc1 (configuration not stated)	-2%	-4	1%	4%	?	6%
CCN(CC)c1ccc(S(=O)(=O)N2CCOCC2)cc1NC(=O)CN1CCc2ccccc2C1	-2%	0	3.2µM*	-17%[10 µM]	?	-67%
CCOc1ccc(/C=N/NC(=O)c2nnn(-c3nonc3N)c2-c2cccs2)cc1	10%	-4	-33%	-6%	1%	14%
O=Nc1c2cc3ccccc3[nH]c-2c2ccccc12	/	-5	/	/	/	41%
CCOc1ccc(Br)cc1S(=O)(=O)Nc1ccc(C(=O)Nc2ccccc2OC)cc1	?	8	24%	-1%	-1%	-38%
Cc1ccccc1-c1cn(-c2ccccc2)c(=S)[nH]1	-1%	-4	3.2µM*	10µM*	0%	-17%
O=C(Nc1ccc(Cl)cc1)[C@@H]1[C@@H]2C(=O)N(c3ccc4ccccc4c3)C(=O)[C@@H]2[C@H]2C=CC=NN21	-1%	-5	-15%	5%	-10%	-24%
O=C(N/N=C/c1cc(Br)cs1)c1ccc2c(c1)OCCO2	6%	-27	11µM*	?	?	?
COCCn1c(SCC(=O)N2CCc3ccccc3C2)nc2cc(Cl)ccc2c1=O	7%	4	39%	1%	23µM*	-63%
